# HSP90 refold inh: HSP90 refolding inhibition in rabbit reticulocyte lysate; luciferase refolding luminescence, 3 h; inhibition, % at 5.6 µM; actives 0.91% (n = 290,000); AID 1789;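 active = inhibition above the screen-wide mean plus 3 SD, computed separately per campaign, cut at about 16% in these data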;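 also: 0% = DMSO wells and 100% = 60 µM geldanamycin wells; inhibitors lower the luminescence because luciferase stays unfolded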
# C8 TRAIL sens: caspase-8 TRAIL sensitization; NB7+C8 cells + TRAIL, ATPlite viability luminescence; inhibition (viability loss, TRAIL sensitization), % at 10 µM; actives 1% (n = 360,000); AID 624354;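 active = compounds causing at least 50% loss of cell viability in the single-dose screen, relative to plate controls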
# PPC-1+TRAIL kill: kills PPC-1 cancer cells in the presence of TRAIL | PPC-1 cells + TRAIL, ATPLite viability luminescence | cell killing (% activity), % at 4 µM or 5 µM | actives 0.41% (n = 220,000) | AID 1443;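 active = cell killing above 50% in the first pass at 4 µM, then a duplicate retest at 5 µM averaging 50% or more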;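 also: plate controls were cells with TRAIL plus DMSO for no effect and medium-only wells lacking cells for full effect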
# STAT1 inh: inhibitors of IFN-gamma induced STAT1 signaling. NIH 3T3 STAT1-luciferase reporter, luminescence. inhibition, % at 5.5 µM. actives 0.35% (n = 200,000);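 active = inhibition above a set limit, the mean inhibition across all tested compounds plus 3 SD, cut at about 34% in these data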;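 also: 0% = IFN-gamma with DMSO and 100% = IFN-gamma with 300 µM nifuroxazide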
# HSF1 inhib: HSF1 inhibition | NIH3T3-HGL HSE-luciferase, MG132-induced, luminescence 8 h; hits give low values | activity change, negative = inhibition, % at 7.5 µM (by protocol) | actives 0.77% (n = 300,000);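 active = more than half of replicate wells show activity change below -50%, luminescence cut by over half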;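 also: luciferase reports HSF-1 transcriptional activity via heat shock element; 0% = median of DMSO wells and -100% = zero luminescence signal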
# STAT3 blocker: reduces IL-6 driven STAT3 reporter signal | inhibition, % at 5.5 µM | actives 0.89% (n = 190,000) | U3A cells, IL-6 STAT3-luciferase reporter, luminescence; host cell line lacks STAT1;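 active = inhibition above the mean inhibition across all screened compounds plus 3 SD, cut at about 44% in these data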;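 also: 0% = DMSO only wells and 100% = 100 µM nifuroxazide control wells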
# Active calls of the source: *; nt = no result given; ! = not confirmed by another sample. This is a sample that favours compounds with a hit; in the whole collection about 2.4% have one here.
SMILES,HSP90 refold inh,C8 TRAIL sens,PPC-1+TRAIL kill,STAT1 inh,HSF1 inhib,STAT3 blocker
CC1=C(C(=O)Nc2ccc(C)cc2C)C(c2cccs2)NC(=S)N1 (centres undefined),0.9,-1.5,23.3,-2.5,-6.4,-6.1
Cc1cccnc1NC(=O)Cn1nc(-c2ccccc2)oc1=S,-3.8,25.1,63.8*,-19.1,10.0,5.8
CC1=NN(c2ccc(C)c(C)c2)C(=O)/C1=C\C=C\c1ccc([N+](=O)[O-])o1,2.9,79.3*,15.6,0.0,nt,0.3
OCCCNc1ncnc2c1cnn2-c1ccc(Cl)cc1,16.5*,30.1,nt,nt,-11.9,nt
OC(CCCN1CCCCC1)(c1ccccc1)c1ccc(C(F)(F)F)cc1 (centres undefined),nt,23.2,nt,nt,nt,nt
Cc1ccc(C(=O)Nc2ccccc2C(=O)O)cc1S(=O)(=O)Nc1ccc(Br)cc1,nt,12.4,nt,nt,-1.2,nt
Brc1nc(-c2ccccc2)nc(-c2ccccc2)c1Br,nt,93.9*,nt,nt,-3.1,nt
COc1ccc2cc3cc(C(=O)NCCCN4CCc5ccccc5C4)sc3nc2c1,-3.7,-5.8,23.8,-34.0,12.3,-38.6
CCOC(=O)N1CCC(NC(=O)CN2C(=O)CSc3nc(C)cc(C)c32)CC1,1.8,6.3,7.1,4.8,-70.9*,6.1
COc1cc(/C=C/C(=O)NC(C)C2CC3CCC2C3)cc(OC)c1OC (centres undefined),-1.5,8.7,nt,nt,-88.2*,nt
CCCCN(C=O)c1c(CC)nc2c(OCc3cccc(Cl)c3)cccn12,nt,7.5,nt,nt,nt,nt
Cc1cc(C)c2cc(CN(CCO)C(=O)Nc3ccc(F)cc3)c(=O)[nH]c2c1,2.3,0.5,-5.1,9.3,-4.9,12.4
C(=Cc1cnc2ccccc2n1)c1ccc2c(c1)OCO2,nt,85.9*,nt,nt,nt,nt
Cc1cc(/C=N/n2cnnc2)c(C)n1-c1ccc(OCc2ccccc2F)cc1,2.6,26.8,3.2,13.2,-5.8,20.1
COc1cc(C(=O)NCc2nnc(SCC(=O)Nc3cc(C)cc(C)c3)o2)cc(OC)c1OC,-1.2,5.7,17.5,4.5,-55.8*,1.7
O=c1cc(-c2ccccc2)nc2cc(-c3ccc(F)cc3)[nH]n12,nt,55.7*,nt,nt,-6.8,nt
O=c1[nH]c(Nc2ccccc2Cl)cc2ccccc12,nt,-14.0,nt,nt,31.4,nt
CN(C)CCNc1ncnc2c1ncn2[C@H]1CN(CCc2ccccc2)C[C@@H](CO)O1,nt,-9.1,nt,nt,nt,nt
O=C(NNC(=S)NC(=O)c1ccc(F)cc1)c1cccnc1,-2.1,9.1,nt,nt,1.6,nt
Oc1ccc(-c2cnc(-c3ccc(O)cc3)nc2)cc1,11.8,80.3*,nt,nt,42.2,nt
CCOC(=O)C1=CCC(c2ccc(N(CC)CC)cc2)N(S(=O)(=O)c2ccc(C)cc2)C1c1ccc([N+](=O)[O-])cc1 (centres undefined),nt,-2.4,nt,nt,nt,nt
Cc1cc(C2=NNC(=NC3CC3)SC2)c(C)n1-c1c(C)n(C)n(-c2ccccc2)c1=O,0.9,-7.9,10.6,3.1,-9.8,7.9
COc1cc(OC)cc(-c2cc3ccc(OC)cc3cn2)c1,nt,82.8*,nt,nt,nt,nt
CCCc1cc(=O)[nH]c(SCC(=O)Nc2sc(C(N)=O)c(C)c2C(=O)OCCOC)n1,nt,85.2*,nt,nt,nt,nt
COc1ccc(Nc2nnc(-c3ccccc3)c3ccccc23)cc1C(=O)N1CCCCC1,1.8,4.5,13.1,-16.3,-5.6,8.5
SMILES,HSP90 refold inh,C8 TRAIL sens,PPC-1+TRAIL kill,STAT1 inh,HSF1 inhib,STAT3 blocker
CN(C)c1ccnc2c[cH-]cc12.[Fe].c1ccc(-[c-]2[c-](-c3ccccc3)[c-](-c3ccccc3)[c-](-c3ccccc3)[c-]2-c2ccccc2)cc1 (centres undefined),nt,88.7*!,26.9,nt,2.4,nt
COc1cccc(Nc2nc(N)nc(CCl)n2)c1,-0.8,88.9*,16.1,nt,13.3,nt
CSc1ccccc1NC(=O)C1(C)CCN1C(=O)Cc1ccc(-c2ccccc2)cc1 (centres undefined),nt,5.1,nt,nt,nt,nt
COc1ccc(C(=O)/C(=C/c2cccs2)c2nc3ccccc3o2)cc1,16.6*,6.9,30.7,-10.9,-9.5,5.1
c1ccc(COc2ncnc3c2ncn3CCCNCc2cccs2)cc1,nt,-4.5,nt,nt,nt,nt
COc1ccc(N2CCN(C(=O)C(Cc3ccccc3)n3cccc3)CC2)cc1 (centres undefined),2.1,-8.3,82.0*,2.9,1.6,13.9
Cc1ccc(-n2c(C)cc(C(=O)COC(=O)c3ccc[nH]c3=O)c2C)cc1C,-1.9,37.3,26.4,-9.0,-14.0,-8.6
C=CCc1ccccc1OCC(=O)N/N=C/c1ccc(OC(C)=O)cc1OC(C)=O,-7.3,50.2*,22.8,5.7,-2.4,11.5
N/C(=N\NS(=O)(=O)c1ccccc1)c1ccccn1,nt,9.6,nt,nt,0.7,nt
NC(N)=Nc1ccc(C=C2C=Cc3ccccc32)cc1,nt,87.0*,nt,nt,nt,nt
Cc1cccc(Nc2nc(N)nc(CCl)n2)c1,12.0,90.4*,14.5,nt,13.8,nt
CCOC(=O)C1(CCOc2ccccc2)CCN(Cc2ccc(NC(C)=O)cc2)CC1,-7.2,-3.4,3.5,-8.2,-18.1,-6.1
COc1ccc(C(C)(NC(C)=O)c2nc(-c3ccncc3)cs2)cc1 (centres undefined),nt,-6.3,nt,nt,nt,nt
O=C(c1cnc(Cl)c(Cl)c1)N1CCN(S(=O)(=O)c2ccc3ccccc3c2)CC1,nt,48.1*,nt,nt,nt,nt
O=C(c1ccc(Cn2ccc([N+](=O)[O-])n2)cc1)N1CCN(Cc2ccccc2)CC1,0.4,11.8,4.6,nt,2.6,nt
c1ccc(-c2ccncn2)cc1,nt,-2.4,nt,nt,nt,nt
O=C(N/N=C/c1cccc(C(F)(F)F)c1)c1ccc(O)cc1,10.2,10.9,30.5,-3.6,-74.5*,12.9
N=c1oc2ccccc2cc1C(=O)Nc1cccc(F)c1,-6.6,11.8,nt,nt,6.0,nt
CCc1nn(CCCC(=O)NC2CCCCC2C)c(=O)c2cc3occc3n12 (centres undefined),nt,0.7,nt,nt,nt,nt
COc1ccc(C=C2CS(=O)(=O)CC(=Cc3ccc(OC)cc3)C2=O)cc1,nt,-11.5,nt,nt,nt,nt
O=C(NC(=S)Nc1ccccc1)c1ccc(-c2ccccc2)cc1,2.2,-9.7,53.6*,-12.4,2.6,4.1
COc1ccc(Nc2ccc(Cl)nn2)cc1,-0.6,-4.3,nt,nt,-3.1,nt
CN(C)c1ccc(Sc2ccc3nc(N)nc(N)c3c2)cc1,nt,70.8*,nt,nt,nt,nt
CC(=O)/C(=C/c1ccccc1)C(=O)Nc1ccccc1C,-1.6,19.2,9.7,12.0,31.0,13.5
O=C(NC(=S)Nc1nc2ccccc2s1)c1ccco1,-7.0,76.8*,10.8,-33.3,28.7,-48.1
CCOC(=O)C1(Cc2ccccc2C)CCCN(C(=O)c2ccc(C(C)=O)s2)C1 (centres undefined),nt,5.7,nt,nt,nt,nt
O=C(OCn1ncc(Br)c(Br)c1=O)c1ccc(F)cc1,2.6,94.9*,29.1,18.0,-94.3*,15.3
CC(=O)Nc1ccc(/C=C/c2nc3ccccc3o2)cc1,-4.8,8.5,nt,nt,21.6,nt
